Entries with a potency or affinity are not part of this list. Values without a mark were called inactive. No rule for the calls is given here.
Test: cytotoxicity of synthesized analogs in Vero 76, SAR follow-up, cytotoxicity control for West Nile virus antiviral project, Vero 76 cells (AID 2414)
Conditions: Vero 76 cells viability, cytotoxicity CC50; series mostly up to 66.6 µM; viability: at the top concentration

In order of falling “viability” value:
1. O=c1c2c(F)cccc2nc2n1CCC2  103%
2. O=c1c2cc([N+](=O)[O-])ccc2nc2n1CCC2  97.1%
3. Nc1ccc2nc3n(c(=O)c2c1)CCC3  95%
4. Cc1cccc2c(=O)n3c(nc12)CCC3  92.3%
5. O=[N+]([O-])c1ccc2c(c1)C(O)N1CCCC1=N2 (centres undefined)  86.3%
6. COc1ccc(NC(=O)CSc2nc3ccccc3c(=O)n2-c2ccc(F)cc2)cc1  83.6%
7. O=c1c2cccc(Cl)c2nc2n1CCC2  81.9%
8. CCCCN(C(=O)c1ccccc1Cl)c1nc(-c2ccc(OC)cc2)cs1  79.3%
9. COc1ccc(-c2csc(N(CCCBr)C(=O)c3ccccc3Cl)n2)cc1  77.1%

In order of rising “viability” value:
1. OC1c2cc(Br)ccc2N=C2CCCCN21 (centres undefined)  72.1% [at 133 µM]
2. COc1ccc(Cn2nc(C)cc2OC(=O)c2c(F)ccc(C)c2F)cc1  80.8% [at 133 µM]
3. OC1c2cc(Cl)cc(Cl)c2N=C2CCCN21 (centres undefined)  83.3% [at 133 µM]
4. COc1ccc(Cn2nc(C)cc2OC(=O)c2c(F)cccc2F)cc1  93% [at 133 µM]
5. Cc1cc(OC(=O)c2c(F)cccc2F)n(Cc2ccccc2)n1  100% [at 133 µM]

Source: PubChem BioAssay AID2414 (Southern Research Specialized Biocontainment Screening …, 2010)
